Shown is part of a subset that was picked to be rich in hits.
S-ASM inh: Inhibitors of Secretory Acid Sphingomyelinase (S-ASM): qHTS; Sphingomyelin phosphodiesterase (Homo sapiens), P17405; placental ASM, HMU-PC fluorogenic substrate, 60 min; Potency, µM (titrated, usually from 57.5 µM), without a hit: top-dose activity change, negative = inhibition, usual class: inhibitors; 0.006% of 340,000 active; AID 504937, 2011; further: potency means the concentration at half of the fitted maximal effect
Target sequence (P17405 47-631 limits assumed): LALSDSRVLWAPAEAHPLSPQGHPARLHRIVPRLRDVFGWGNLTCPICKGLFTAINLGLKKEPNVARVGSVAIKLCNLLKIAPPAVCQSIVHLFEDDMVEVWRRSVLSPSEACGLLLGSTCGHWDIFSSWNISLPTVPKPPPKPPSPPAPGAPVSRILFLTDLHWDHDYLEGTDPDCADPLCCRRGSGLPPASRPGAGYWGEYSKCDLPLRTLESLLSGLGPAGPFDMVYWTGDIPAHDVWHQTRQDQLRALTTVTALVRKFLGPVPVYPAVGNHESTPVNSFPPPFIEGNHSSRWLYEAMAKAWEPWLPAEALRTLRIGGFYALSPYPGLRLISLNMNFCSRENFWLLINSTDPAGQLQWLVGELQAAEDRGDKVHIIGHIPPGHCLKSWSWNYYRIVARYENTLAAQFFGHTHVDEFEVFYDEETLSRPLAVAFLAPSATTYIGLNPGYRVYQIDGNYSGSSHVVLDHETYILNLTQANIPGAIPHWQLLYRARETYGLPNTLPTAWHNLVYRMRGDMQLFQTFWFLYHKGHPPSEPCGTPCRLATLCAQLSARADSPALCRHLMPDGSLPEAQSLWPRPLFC
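Fluorescence read-out (Ex 386 nm, Em 447 nm) after stopping the reaction at pH 10. Enzyme: ASM from human placenta; substrate HMU-PC0, 9 uM final; 60 min, 37 °C. Compound preincubation 10 min, ambient temperature.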
ClpP mod: qHTS Assay for Activators of ClpP; Potency, µM (titrated, usually from 57.5 µM), without a hit: at the highest dose activity change, negative = active; 1.9% of 340,000 active; purified B. subtilis ClpP, FRET peptide cleavage, 20 min; AID 651965, 2013; active means well fitted falling curve with a large enough effect; inconclusive means small, poorly fitted or top-dose-only effect; inactive means no such curve, though single readings can be large or run the other way; further: potency means the concentration at half of the fitted maximal effect; the source files actives as falling curves though it sought activators and does not explain the sign; nearly all actives have a fitted effect of over 65% in size
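ClpP 10 microg/mL final, pH 8 Tris/KCl buffer with BSA, glycerol, Tween-20; compound pinned in; FRET-FV substrate; RT 20 min; Ex320/Em430; ΔFRET vs ADEP 5.8 microM, DMSO, no enzyme.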
LDHA block: qHTS assay for inhibitors of human lactate dehydrogenase; L-lactate dehydrogenase A chain (Homo sapiens), P00338; purified LDHA, NADH/diaphorase-resazurin fluorescence; active compounds read low; activity change, % (values are at about 110 or 230 µM); 0.15% of 480,000 active; AID 1347041, 2019; in the data active means activity change below about -30%; inconclusive means mostly about -25% to -30%;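 further: plate controls were DMSO wells for no effect and wells without enzyme for full effect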
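Enzyme activity of human lactate dehydrogenase 5 (2 nM; 0.06 mM NADH, 0.2 mM pyruvate, 5 min, RT) is measured via a resazurin/diaphorase fluorescence readout of residual NADH.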
IDH1 R132H inh: qHTS for Inhibitors of mutant isocitrate dehydrogenase 1 (IDH1): qHTS | Potency, µM (doses to about 76.6 µM), for the others: at the top dose activity change, negative = inhibition, most hits filed as inhibitors | IDH1-R132H enzyme, NADPH consumption, diaphorase/resazurin fluorescence | 0.093% of 390,000 active; further: potency means the concentration at half of the fitted maximal effect; on the % scale 0 is the no-effect control and ±100 the full control effect; nearly all actives have a fitted effect of over 65% in size
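IDH1-R132H (0.5 ug/mL dispensed) in pH 7.5 Tris buffer was preincubated 30 min with compound, then given a substrate mix of 0.016 mM NADPH and 2 mM alpha-KG for 80 min at room temperature; remaining NADPH was read by diaphorase/resazurin fluorescence.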
RGS4 inh: Inhibitors of Regulator of G Protein Signaling (RGS) 4: qHTS. Regulator of G-protein signaling 4 (Homo sapiens), P49798. Transcreener GDP fluorescence polarization, RGS4-accelerated GTP hydrolysis. Potency, µM (series often up to 114 µM), for inactives: top-dose activity change, negative = inhibition, most hits filed as inhibitors. 0.039% of 390,000 active. AID 504845, 2011; further: potency means the concentration at half of the fitted maximal effect; on the % scale 0 is the no-effect control and ±100 the full control effect; nearly all actives have a fitted effect of over 75% in size
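MLSMR compounds (23 nl, pin-transferred) preincubated 10 min at room temperature with a 500nM (2x) first reagent, then RGS4 at 900nM (2x) plus Transcreener GDP mix added; fluorescence polarization (620/688 nm) read before and after 90 min at 30 °C.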
Mito fusion yeast: qHTS Assay for Small Molecule Inhibitors of Mitochondrial Division or Activators of Mitochondrial Fusion; 0.23% of 320,000 active; AID 485298, 2010; Potency, µM (doses to about 46.1 µM), for the others: at the top dose growth rescue (activation), actives largely listed as activators; S. cerevisiae fusion-defective mutant growth rescue, CellTiterGlo 48 h; further: potency means the concentration at half of the fitted maximal effect; % of control where 0% means no effect; nearly all actives have a fitted effect of over 45% in size
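Yeast fusion mutant, YPEG (non-fermentable carbon), compound, 48 h at 37C non-permissive; CellTiterGlo added, 10 min RT, luminescence read. Rescued growth = division inhibition.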
An asterisk follows results filed as active; i = inactive; u = inconclusive; x = no result given; [ ] = remark or other dose. Unless noted, the call rests on the fitted dose curve; in most records, active means well fitted curve in the direction sought with a large enough effect; inconclusive means small, poorly fitted or top-dose-only effect, or another doubt; inactive means no such curve, though single readings can be large; an effect the other way counts as inactive or inconclusive.

SMILES	S-ASM inh	ClpP mod	LDHA block	IDH1 R132H inh	RGS4 inh	Mito fusion yeast
CCc1ccc2oc(C(=O)Nc3nc(-c4ccccc4)ns3)c(C)c2c1	x	25µM*	3	1%	-6%	x
Cc1cc(C)cc(OCC(=O)Nc2cccc(-c3nc4ccccc4[nH]3)c2)c1	x	4%	-10	-12%	u	x
O=c1[nH]c2ccc(-c3csc(NC4CC4)n3)cc2[nH]1	x	x	13	x	x	x
CCn1c2ccccc2c2cc([N+](=O)[O-])ccc21	-3%	x	0	2%	9%	6%
COC(=O)c1cc(C(C)C)sc1NC(=O)Cc1c(Cl)cccc1Cl	x	x	9	x	x	x
Cc1ccc(-c2cc(C(=O)NCCCN3CCOCC3)c3ccccc3n2)cc1C	-4%	x	5	4%	-22%	6.3µM*
CCOc1ccc2[nH]c(C)c(CN(C)C)c(=O)c2c1	0%	16µM*	3	0%	15%	-1%
COc1cccc(C2c3c(-c4ccccc4O)n[nH]c3C(=O)N2Cc2cccnc2)c1 (stereo not given)	x	-3%	6	-16%	-9%	x
CC(C)NC(=O)CNC(=O)c1cc(-c2ccccc2)nc2ccccc12	x	x	-2	x	x	x
CNC(=S)N(CCc1cccc(C)c1)Cc1cc2cc(OC)c(OC)cc2[nH]c1=O	-9%	u	-2	3%	-30%	1%
CC(NC(=O)c1ccc(O)c(Cl)c1)c1ccccc1F (stereo not given)	x	x	-5	x	x	x
CCN=C1S/C(=C\c2cc(OCC)c(O)cc2Br)C(=O)N1CC	-5%	2%	-2	5%	-15%	7.1µM*
O=C(CSc1nc2ccccc2s1)c1cccc(C(F)(F)F)c1	x	x	8	x	x	x
CC(C)Oc1ccc(CNC(=O)c2cc3cccc4c3n2CC(C)S4)cc1 (stereo not given)	x	32µM*	4	8%	-5%	x
N#Cc1nc(COc2ccccc2F)oc1N1CCCCC1	x	x	-1	x	x	x
O=C(CSc1nc2c(c(=O)n1-c1ccc(Br)cc1)SCC2)N1CCCCCC1	x	x	-2	x	x	x
COc1cc(Cn2c(N)c(C#N)c3nc4ccccc4nc32)cc(OC)c1	i	32µM*	3	0%	20%[11.4 µM]	-1%
CCc1ccc(C2=CC(c3cc(Br)ccc3F)n3ncnc3N2)cc1 (stereo not given)	158%	32µM*	2	-1%	-9%	28%
CCN(CC)c1cc2c(cc1F)c(=O)c(S(=O)(=O)c1ccc(OC)cc1)cn2Cc1ccccc1	x	32µM*	0	-13%	12%	x
C=CCC(c1ccccc1)N(C(C)=O)c1ccco1 (stereo not given)	1%	x	-13	-7%	-4%	25µM*
Cn1c2nc(=O)[nH]c(=O)c-2cc2ccccc21	i	18µM*	-6	1%	-30%	x
Cc1c(C(=O)N(CCC#N)c2ccccc2)sc2nc3n(c(=O)c12)CCCCC3	x	x	3	x	x	x
COc1ccc(C(N)c2csc(Nc3ccc(C(=O)NCCCO)cn3)n2)cc1 (stereo not given)	x	28µM*	-7	x	x	x
Cn1c(=O)c2[nH]c(NCc3ccc4c(c3)OCO4)nc2n(C)c1=O	x	x	6	x	x	x
CCC(Sc1nc2nccnc2c(=O)n1Cc1ccccc1Cl)C(=O)Nc1cccc(OC)c1 (stereo not given)	x	x	16	x	x	x
CCS(=O)(=O)N1CCN(C(C)CCc2ccccc2)CC1 (stereo not given)	5%	-1%	-19	9%	8%	-3%
Cc1cccc(N2/C(=N/c3nc(C)cc(C)n3)NC(=O)CC2C(=O)O)c1 (stereo not given)	x	x	-3	x	x	x

Bioassay records: PubChem, National Center for Advancing Translational Sciences (NCATS)
